From the supplement of paper PMC6555819

system: VDR:RXRa (NR concentration 270 nM, RXRa partner concentration 90 nM); assay: PBM binding z-score (relative to random genomic background probes); higher = stronger binding; sequences stand for … in GC…GCGATTGACAGCGTAGAATGAAGG
Method: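 Protein-binding microarray (Agilent 4x180K custom design, double-stranded 60-nt probes: 5' GC cap, 34-nt variable region, 24-nt constant primer region; full probe sequence given). Purified or IVT nuclear receptor:RXRα heterodimers (3:1 NR:RXRα, mostly 270:90 nM) or homodimers were incubated for 1 h in PBS with 2% milk and no ligand, then detected with Alexa488 antibodies. Fluorescence from o1-orientation probes (~5 replicates averaged) was converted to z-scores against 500 random hg19 background probes. Variable regions are seed direct-repeat (DR0–DR5) sites, all their single-nucleotide variants and half-site ablations.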

Row | Sequence | PBM binding z-score
1 | ATCTCTAGGTAAAGTTCAGTCAAAGATCGATAGA | 1.96
2 | AGTCAAAGTTCGGGACGAGGTAACGTAAAGCACG | 0.784
3 | ATCTCAAGGTAACCAAGTTCAGTGAATGCCGAAC | 5.03
4 | CCTCGGAGGACAGAAAGTCAGAGCTGTCCGCTTT | -0.616
5 | TCATATAGGTAAAGGTGTAAGTCGAACGATATGA | 0.297
6 | CCTACCGGGCCAAAGGTCATTGATTCCAATGCTC | 4.8
7 | ATACCAGGGTGATCGTGAGGTCGTTGATACTAAC | 3.22
8 | TCATATAGGTAAATGCTAGGTCAAAGTCCGATCT | 2.15
9 | CCGATTGGGGCATAAGGTTACCATAAGCCAGCCC | 0.31
10 | GGTATTAGTTGAAAGGGCAACCGAATGATTCTCG | 1.16
11 | CGTCCAAGGTCTTAGGAGGTCAGTGAAGACAGAT | 2.89
12 | GCTGCTAGGTCAACTGATGGTCAGCTTAAGCTCG | 1.62
13 | AGAATGAGGTTATTAAGATCAGGAAATTGCGGTC | 2.43
14 | GGAACGAGGGCAGTCGAGTTGATAGCATGGCGAT | 1.22
15 | CTACCAAGGTGAAAAAGGTCGTTGATTACTATTC | 4.09
16 | TGAGTGAGGTTAAAGATCAGGGAACGTGGCGTCG | 1.66
17 | CCGACTGGGGCATGGTTACCATAACGCACAGCCA | -0.609
18 | CCTACTGGGCCATCAGGTCATTGGTATCAACGTT | 2.04
19 | ACTAGCAGGCCGAGGGTCACTCAAGATTAGTCCG | 1.52
20 | CGTCCAAGGTCATAGGAGGACAGTGAAGACAGAT | 5.21

Row | Sequence | PBM binding z-score
21 | TAACCAAGGTGAGCTGAGGTCGTTGATCCAACTC | 4.26
22 | GCTAGTTGGTCAGTAAAAGGTCGCACACCGGTCG | 1.39
23 | CTCGAAAGGTCGTGCTCAGGAGAGTATACCAAAC | 2.92
24 | TCATATAGGTAAATGCTAGGTGAACGTCCGATCT | 0.914
25 | AGAATGAGGTTATTAAGATCAGCGAATTGCGGTC | 2.57
26 | TCGAGTAGGTTAGTCGGGGCATTGAGCCAACATA | 1.89
27 | GCACGGAGGACAAGGTCAGAGCTTTGTCCGTAGA | 1.34
28 | ACAGACAGGTGAGTGAAAGTAACTCAGCTGGACG | -0.256
29 | AGAACGAAGGCAATGAGTTGATAGCACGGGTGGC | 0.485
30 | TCTATTAGTTGAAGGGCTACCGACGAGTCCGTTT | 0.745
31 | AGTCAAAGTTCATCTAGGTAACGTTAGATATGCT | 5.11
32 | TGTATGAGGTTATAAGATCAGGGAACGTTGCAAA | 1.26
33 | CGTCCAAGGTCAAGGTCAGTGTAAGAGACTCGAA | 4.67
34 | ACTATTAGTTGAGACGACGGCAACCGATAGGTTG | -0.484
35 | ACTAGCAGGCCAAGGGTCATTCAAGATTAGTCCG | 3.49
36 | AATACAGGGTAATCGTAGGCCAGAGTACGCACAG | 0.0104
37 | CTCTAAAGGTCGGTTGAGGTGAGTATACGGATAA | 2.42
38 | CCTGCTAGGGCATGGTCAGCTAATCTACAGTATG | -0.579
39 | TCTAGCAGACCAGAGGGTCACTCAAGAGGTACGG | 1.08
40 | CTCGAAAGTTCGGTTGAGGTGAGTATACGGATAA | 0.728
